Activity calls are given as the source filed them. Rule for the calls: active = hit-call score of the fitted dose curve at least 0.9, where 1 is the maximum; inactive = score below 0.9.
What was measured:
[1] = read-out: Human Leukocyte Antigen - DR isotype (HLADR), HLA-DRA (gene 3122); experiment: BSK_CASM3C_HLADR: BioMAP Diversity Plus: CASM3C Assay for Human Leukocyte Antigen - DR isotype (HLADR) Biomarker Activity (AID 2283043); conditions: primary human coronary artery smooth muscle cells; actives raise or lower the signal;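 note: cell-surface HLA-DR protein level quantified by ELISA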
[2] = read-out: Macrophage colony-stimulating factor (MCSF), CSF1 (gene 1435); experiment: BSK_CASM3C_MCSF: BioMAP Diversity Plus: CASM3C Assay for Macrophage colony-stimulating factor (MCSF) Biomarker Activity (AID 2283044); conditions: primary human coronary artery smooth muscle cells; actives raise or lower the signal;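 note: M-CSF protein amount quantified by ELISA after 24 h exposure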
[3] = read-out: Low-density lipoprotein receptor (LDLR), LDLR (gene 3949); experiment: BSK_CASM3C_LDLR: BioMAP Diversity Plus: CASM3C Assay for Low-density lipoprotein receptor (LDLR) Biomarker Activity (AID 2283045); conditions: primary human coronary artery smooth muscle cells; actives raise or lower the signal;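 note: LDLR protein level on the cell surface quantified by ELISA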
[4] = read-out: Monocyte Chemoattractant Protein-1 (MCP1), CCL2 (gene 6347); experiment: BSK_CASM3C_MCP1: BioMAP Diversity Plus: CASM3C Assay for Monocyte Chemoattractant Protein-1 (MCP1) Biomarker Activity (AID 2283046); conditions: primary human coronary artery smooth muscle cells; actives raise or lower the signal;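 note: MCP-1 level quantified by ELISA 24 h after dosing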
[5] = BSK_CASM3C_Proliferation: Cell Proliferation Assessment in the BioMAP Diversity Plus: CASM3C Assay (AID 2283047); conditions: primary human coronary artery smooth muscle cells;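 note: sulforhodamine B total protein stain as relative cell number at 560 nm; sub-confluent cells exposed 48 h before staining; fitted both ways against DMSO so gain or loss of cell number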
[6] = read-out: Monokine induced gamma interferon (MIG), CXCL9 (gene 4283); experiment: BSK_CASM3C_MIG: BioMAP Diversity Plus: CASM3C Assay for Monokine induced gamma interferon (MIG) Biomarker Activity (AID 2283048); conditions: primary human coronary artery smooth muscle cells; actives raise or lower the signal;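 note: MIG protein level measured by ELISA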
[7] = read-out: serum amyloid A (SAA), SAA1 (gene 6288); experiment: BSK_CASM3C_SAA: BioMAP Diversity Plus: CASM3C Assay for serum amyloid A (SAA) Biomarker Activity (AID 2283049); conditions: primary human coronary artery smooth muscle cells; actives raise or lower the signal;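 note: SAA protein level quantified by ELISA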
[8] = BSK_CASM3C_SRB: Viability Assessment in the BioMAP Diversity Plus: CASM3C Assay (AID 2283050); conditions: primary human coronary artery smooth muscle cells;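 note: total protein by SRB staining as cytotoxicity measure in parallel cultures; cells exposed to compound for 24 h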
[9] = read-out: Thrombomodulin, THBD (gene 7056); experiment: BSK_CASM3C_Thrombomodulin: BioMAP Diversity Plus: CASM3C Assay for Thrombomodulin Biomarker Activity (AID 2283051); conditions: primary human coronary artery smooth muscle cells; actives raise or lower the signal;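 note: thrombomodulin protein level measured by ELISA 24 h after dosing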
[10] = read-out: Tissue Factor, F3 (gene 2152); experiment: BSK_CASM3C_TissueFactor: BioMAP Diversity Plus: CASM3C Assay for Tissue Factor Biomarker Activity (AID 2283052); conditions: primary human coronary artery smooth muscle cells; actives raise or lower the signal;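 note: cell surface tissue factor protein level read by ELISA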

Measured: AC50

CCCC(=O)OCC
inactive: all assays above

COC(=O)c1c(Cl)c(Cl)c(C(=O)OC)c(Cl)c1Cl
inactive: all assays above

O=C(O)CC(O)C(=O)O (stereo not given)
inactive: all assays above

O=C(O)c1cccc(Oc2ccccc2)c1
inactive: all assays above

CCCCC(CC)COC(=O)CCCCCCCCC(=O)OCC(CC)CCCC (stereo not given)
active: [5] 7.33 µM
inactive: all other assays above

O=C(NS(=O)(=O)/C=C/c1ccccc1)c1ccc(F)cc1Cl
active: [5] 6.8 µM
inactive: all other assays above

On1ccccc1=S
inactive: [6] | [7] | [10]
active: [1] 27.7 µM | [2] 33.7 µM | [3] 11.7 µM | [4] 32.1 µM | [5] 6.45 µM | [8] 26.8 µM | [9] 878 nM

O=C(O)CCN(C1(C(=O)NO)CCCC1)S(=O)(=O)c1ccc(Oc2ccc(F)cc2)cc1
inactive: all assays above

O=C1CCC(N2C(=O)c3ccccc3C2=O)C(=O)N1 (stereo not given)
inactive: all assays above

CCCCCCCCCCCCCCCO
active: [3] 31.9 µM | [5] 20 µM
inactive: all other assays above

CC[C@H]1CC[C@H](NCc2cc3c(cc2OC)[C@H]2C[C@H]2C(=O)N3C)[C@H](c2ccccc2)N1
active: [5] 7.17 µM
inactive: all other assays above

Nc1cccc(N)c1
inactive: all assays above

O=C(O)c1cccc(N(Cc2cccnc2)c2ccc(OC(F)F)c(OC(F)F)c2)c1
active: [1] 8.72 µM | [2] 11.7 µM | [5] 6.98 µM
inactive: all other assays above

CC1(C)C(=O)N(Br)C(=O)N1Br
inactive: all assays above

Oc1ccc2c(c1)-c1ccccc1C2
active: [5] 6.61 µM
inactive: all other assays above

Cc1ccc(O)cc1
inactive: all assays above

CC/C(=C\C(=N/O)C(N)=O)C(C)[N+](=O)[O-] (stereo not given)
active: [1] 22.3 µM
inactive: all other assays above

CC(C)CC(C)(O)C#CC(C)(O)CC(C)C (stereo not given)
inactive: all assays above

C=CC(=C)CCC=C(C)C
inactive: all assays above

CC(C)c1cccc(C(C)C)c1N1C(=O)c2ccc(O)cc2C1=O
inactive: [4] | [6] | [9] | [10]
active: [1] 14.1 µM | [2] 32 µM | [3] 36.3 µM | [5] 20 µM | [7] 26.1 µM | [8] 20 µM

O=C1CCCCCN1
inactive: all assays above

Fc1ccccc1[C@@H](F)COC1CCC(Nc2ncnc3[nH]ncc23)CC1 (stereo not given in full)
active: [1] 6.88 µM | [5] 29.2 µM
inactive: all other assays above

CCn1nc(Cc2ccccc2)cc1C1CCN(C[C@H]2C[C@H](N(C)[C@@H](C(=O)O)C(C)C)C[C@@H]2c2cccc(F)c2)CC1
inactive: all assays above

CCOCCO
inactive: all assays above

CC(=O)c1ccc2c(c1)[C@H](NC(=O)c1ccc(F)cc1)[C@@H](O)C(C)(C)O2
inactive: all assays above

CC(C)=CCCC(C)CCO (stereo not given)
inactive: all assays above

CC(C)=CCC/C(C)=C\CO
inactive: all assays above

Cc1ccc(C)c(O)c1
inactive: all assays above

C1N2CN3CN1CN(C2)C3
inactive: all assays above
